PubChem BioAssay AID493170 (National Center for Advancing Translational Sciences (NCATS), 2011)
Inconclusive results are not listed. The source made the active and inactive calls. The call rests on the fitted dose curve; in most records, active means well fitted inhibition curve with a large enough effect; inconclusive means small, poorly fitted or top-dose-only effect, or effect the other way; inactive means flat fitted curve, though single readings scatter.

target: Ubiquitin carboxyl-terminal hydrolase 2 (Homo sapiens) (UniProt O75604); test: Ub-rhodamine 110 based assay for inhibitors Ubiquitin-specific Protease USP2a; settings: USP2a Ub-rhodamine110 cleavage, fluorescence; series mostly up to 38.3 µM; activity change, negative = inhibition: at the top concentration; further: nearly all actives have a fitted effect of over 50% in size
Sequence (O75604 whole entry, looked up): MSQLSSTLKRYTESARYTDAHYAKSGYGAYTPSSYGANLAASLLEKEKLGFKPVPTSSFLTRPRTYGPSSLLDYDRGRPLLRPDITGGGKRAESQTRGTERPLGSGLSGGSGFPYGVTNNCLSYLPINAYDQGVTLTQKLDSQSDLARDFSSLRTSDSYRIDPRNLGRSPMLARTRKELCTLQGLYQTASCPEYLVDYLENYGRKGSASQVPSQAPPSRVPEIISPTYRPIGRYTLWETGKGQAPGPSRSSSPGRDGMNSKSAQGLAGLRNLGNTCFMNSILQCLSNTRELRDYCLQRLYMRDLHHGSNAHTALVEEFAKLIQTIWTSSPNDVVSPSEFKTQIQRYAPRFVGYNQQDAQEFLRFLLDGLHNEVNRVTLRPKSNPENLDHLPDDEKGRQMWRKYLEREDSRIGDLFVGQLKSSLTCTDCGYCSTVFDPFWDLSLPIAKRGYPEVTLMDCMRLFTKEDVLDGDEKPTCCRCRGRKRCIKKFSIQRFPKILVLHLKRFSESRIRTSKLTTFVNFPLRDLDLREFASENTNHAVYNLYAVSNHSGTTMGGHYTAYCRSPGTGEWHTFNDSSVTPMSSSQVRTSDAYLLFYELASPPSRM
Method in brief: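 5 nM USP2a preincubated with compounds for 30 min at RT in 20 mM Tris-HCl pH 8.0, 2 mM CaCl2, 2 mM beta-mercaptoethanol, 0.05% CHAPS. Cleavage of 150 nM Ub-rhodamine 110 read kinetically (Ex 485/Em 531) for 7 min.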
On the % scale 0 is the no-effect control and ±100 the full control effect; potency means the concentration at half of the fitted maximal effect.

Row | Structure (SMILES) | activity change, negative = inhibition | Potency
1 | CCc1nnc(NC(=O)CSc2nccn2-c2cccc(C)c2)s1 | -13.4% (inactive) | –
2 | CN1CCN(CCC(=O)N/N=C/c2cc([N+](=O)[O-])ccc2O)CC1 | -4.22% (inactive) | –
3 | CC(OC(=O)c1nsc(Cl)c1Cl)C(=O)NCc1ccco1 (centres undefined) | 4.12% (inactive) | –
4 | Cc1ccc(C=Nc2ccccc2C(N)=O)cc1 | 3.53% (inactive) | –
5 | CNc1nc(OCCNC(=O)Nc2ccccc2)nc(N2CCOCC2)n1 | -8.3% (inactive) | –
6 | O=C(CSc1ccc2nnc(-c3cccc(F)c3)n2n1)N1CCCc2ccccc21 | -0.537% (inactive) | –
7 | COC(=O)c1[nH]c2ccccc2c1NC(=O)CN1CCCc2ccccc21 | -15.7% (inactive) | –
8 | N#Cc1c(SCC(=O)Nc2nc3ccccc3s2)sc2c(O)cc(=O)[nH]c12 | – | 8.91 µM (active)
9 | CCN(CC(=O)Nc1ccc(NC(C)=O)cc1)C(=O)c1ccc(N2CCC(C)CC2)c([N+](=O)[O-])c1 | -22% (inactive) | –
10 | CC1=NN(C(=O)c2csc(C)c2C)C(O)(C(F)(F)F)C1 (centres undefined) | -1.72% (inactive) | –
11 | Cc1ccc(CN2C(=O)N/C(=C\c3cccn3-c3cccc(C(=O)O)c3)C2=O)cc1 | -19.5% (inactive) | –
12 | CS(=O)(=O)c1nc(-c2ccc(Br)cc2)cc(-c2ccccc2)c1C#N | -17.1% (inactive) | –
13 | O=C1N=c2ccccc2=C1c1sc(Nc2ccc(O)cc2)nc1O | – | 7.94 µM (active)
14 | O=C(Nc1ccc(Oc2ccc(Cl)cc2)cc1)c1ncn[nH]1 | 0.92% (inactive) | –
15 | Cc1ccc(C(=O)O/N=C/c2c(C(F)(F)F)nn(C)c2Sc2ccc(Cl)cc2)cc1 | 6.42% (inactive) | –
16 | COc1cc(OC)cc(-c2c(C#Cc3ccsc3)c3cc(-c4ccc(OC)c(F)c4)ccc3n2C)c1 | -6.24% (inactive) | –
17 | CC(C)(C)[C@H]1COC(=O)[C@@H](Cc2ccc(F)cc2)C/C=C\C[C@@H](CC(=O)N[C@@H](CO)Cc2ccccc2)C(=O)N1 | 0.71% (inactive) | –
18 | CCOC(=O)c1c(C)n(-c2ccc(C)cc2)c2ccc(OCC(O)CN3CCN(C)CC3)cc12 (centres undefined) | 1.5% (inactive) | –
19 | Cc1ccc(C)n1-c1cc(S(=O)(=O)N2CCOCC2)ccc1N1CCCC1 | -24.9% (inactive) | –
20 | O=[N+]([O-])c1cc(-c2nnc(Nc3ccccc3)c3ccccc23)ccc1N1CCOCC1 | -28.6% (inactive) | –

Row | Structure (SMILES) | activity change, negative = inhibition | Potency
21 | CC1(C)CC(=O)C2=C(C1)Oc1ncn(CCCO)c(=N)c1C2c1ccccc1 (centres undefined) | -2.98% (inactive) | –
22 | COc1cccc(NC(=O)c2ccccc2-c2nc(-c3cccc(C)c3)no2)c1 | -16.3% (inactive) | –
23 | O=C(CCNc1cccc(Cl)c1)c1ccco1 | 10.6% (inactive) | –
24 | c1coc(CNC2CCCCCCC2)c1 | -3.41% (inactive) | –
25 | COc1ccc(N(C(=O)C(C)C)S(=O)(=O)c2ccc(Cl)cc2)cc1 | -17.7% (inactive) | –
26 | N#CNC(=Nc1cccc(F)c1)SCc1cccc(F)c1 | -0.241% (inactive) | –
27 | COCc1c(C(=O)OCC(=O)c2c(N)n(CC(C)C)c(=O)n(C)c2=O)oc2ccccc12 | -21.8% (inactive) | –
28 | Cc1ccc2c(c1)c1c3n2CCN(C(=O)Cn2c(-c4ccccc4)noc2=O)C3CCC1 (centres undefined) | -9.33% (inactive) | –
29 | COc1ccc(OC)c(Nc2ccc(Nc3cc(OC)ccc3OC)nn2)c1 | -14.2% (inactive) | –
30 | O=C(c1ccc(CS(=O)(=O)c2ccc(Br)cc2)o1)N1CCCC1 | -8.3% (inactive) | –
31 | O=C(c1cc(-c2ccco2)on1)N1CCc2ccccc2C1 | – | 10 µM (active)
32 | CCN(CC)c1ccc2nc3ccccc3[n+](CC)c2c1 | -12.3% (inactive) | –
33 | CC1CCCCC1NC(=O)CSCC(=O)O (centres undefined) | 0.809% (inactive) | –
34 | Cc1ccc(NC(=O)CSc2nnc(COc3ccc(C#N)cc3)n2-c2ccccc2)cc1C | -17% (inactive) | –
35 | Nc1cc(N)nc(SCC(=O)N2CCCCC2)n1 | -5.91% (inactive) | –
36 | O=[N+]([O-])c1c(NCCO)cc(N2CCN(Cc3ccc4c(c3)OCO4)CC2)c2nonc12 | 2.52% (inactive) | –
37 | O=C(CSc1nc2ccccc2c(=O)n1CC1CCCO1)NCc1ccccc1 (centres undefined) | -13.2% (inactive) | –
38 | O=C(Nc1ccc(Nc2ccncc2)cc1)c1ccc(Nc2ccnc3ccc([N+](=O)[O-])cc23)cc1 | – | 7.08 µM (active)
39 | Cc1ccc(C2=N/C(=C\c3c(C)nn(-c4ccccc4)c3N3CCCC3)C(=O)O2)cc1 | 20.2% (inactive) | –
